Measured values reported in PubChem BioAssay (Tox21).
Values joined by “and” are separate entries in the source; they are usually repeats but may differ in a detail not shown here. Identical values can stand only once. Records with an inconclusive call do not appear. A call without a number means that no potency is given here. Where a structure was tested more than once in an assay, its records may differ in their call. Active and inactive are the calls of the source. The call rests on the fitted dose curve; in most records, active means well fitted inhibition curve with a large enough effect in the repeat runs; inconclusive means weak or mixed curves, or effect the other way; inactive means no such curve, though single readings can be large or run the other way.

Target: Nuclear receptor subfamily 1 group I member 3 (Homo sapiens) (UniProt Q14994)
Sequence (Q14994 whole entry, looked up): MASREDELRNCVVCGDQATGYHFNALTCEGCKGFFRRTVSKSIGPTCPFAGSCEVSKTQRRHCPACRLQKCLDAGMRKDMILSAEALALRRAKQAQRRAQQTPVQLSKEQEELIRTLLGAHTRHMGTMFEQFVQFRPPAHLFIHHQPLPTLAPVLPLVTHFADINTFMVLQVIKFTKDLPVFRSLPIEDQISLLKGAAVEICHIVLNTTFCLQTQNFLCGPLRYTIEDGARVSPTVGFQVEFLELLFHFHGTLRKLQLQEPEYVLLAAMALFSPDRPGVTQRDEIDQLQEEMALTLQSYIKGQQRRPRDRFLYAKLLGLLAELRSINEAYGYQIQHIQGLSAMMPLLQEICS
Assay: qHTS assay to identify small molecule antagonists of the constitutive androstane receptor (CAR) signaling pathway (AID 1224838);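 further: HepG2 cells stably expressing hCAR with CYP2B6 luciferase reporter stimulated by CITCO; nearly all actives have a fitted effect of over 40% in size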
Details: HepG2-CYP2B6-hCAR luciferase, CITCO-stimulated, 24 h; series mostly up to 92.4 µM
From the text: U.S. Tox21 Program National Center for Advancing Translational Sciences [NCATS] NIH Chemical Genomics Center [NCGC] U.S. Environmental Protection Agency [EPA] National Institutes of Environmental Health Sciences [NIEHS] National Toxicology Program [NTP] U.S. Food and Drug Administration [FDA] Tox21 Assay Overview: The constitutive androstane receptor (CAR) is a nuclear receptor which regulates multiple drug metabolizing enzymes (DMEs) and transporters. Activating CAR will generally increase the transcription and subsequent translation of CYP2B6 and CYP3A4. These two DMEs represent about 50% of the drug metabolizing potential in the body. When CAR is deactivated, the metabolizing potential in the body will decrease, subsequently increasing the toxicity in the body or lowering the therapeutic potential of a pro-drug. Recently, there have also been studies performed indicating CARs role in energy metabolism and cancer therapy. Therefore, inhibiting CARs activity could have a potential effect on diabetes and cancer. Identifying environmental toxins and compounds which modulate CAR, through the use of the Tox21 10K compound collection, will be an important step in determining the toxicity and potential therapeutic effects these factors will have on the human body.
Tox21 Assay Protocol Summary: A double-stable (hCAR and CYP2B6-2.2kb) transfected cell line, derived from human hepatoma (HepG2) cells, was utilized for the duration of the quantitative high-throughput screens. The HepG2-CYP2B6-hCAR cells suspended in DMEM culture medium supplemented with 10% FBS, 5 ug/mL blasticidin, 0.5 mg/mL geneticin, 100 U/mL penicillin and 100 ug/mL streptomycin were dispensed at 2500 cells/4 uL/well in 1536-well white solid bottom plates using a Multidrop Combi. After the assay plates were incubated at 37 C/5% CO2 for 4 hrs, 23 nL of compounds at 15 concentrations (from 5-48 columns) or positive control (from 1 to 4 columns) were transferred to the assay plates using a Pintool station. One uL of CITCO, was added using a Flying Reagent Dispenser to generate a final concentration of 50 nM CITCO inside each well. After a 24 hr incubation period at 37 C/5% CO2, four uL of ONE-Glo reagent was added into the assay plates using a Flying Reagent Dispenser. After a 30 min incubation period at room temperature, the luminescence intensity in the assay plates was measured using a ViewLux plate reader.
Potency means the concentration at half of the fitted maximal effect.

SMILES | Potency
CC(C)(C)NCC(O)c1ccccc1Cl (stereo not given) | inactive
CCCCC1C(=O)NC(=O)N(C2CCCCC2)C1=O (stereo not given) | inactive
CN1C[C@H](C(=O)N[C@]2(C)O[C@@]3(O)[C@@H]4CCCN4C(=O)[C@H](Cc4ccccc4)N3C2=O)C=C2c3cccc4[nH]cc(c34)C[C@H]21 | inactive
CCCCCCCCCCCC[N+](C)(C)CCOc1ccccc1 | inactive
CNC(=O)Oc1cccc(N=CN(C)C)c1 | inactive
O=C=NC1CCCCC1 | inactive
CC[N+]1(CCOC(=O)C(O)(c2ccccc2)c2ccccc2)CCCCC1 | inactive
C=CCN1C[C@H](C)N([C@H](c2ccc(C(=O)N(CC)CC)cc2)c2cccc(OC)c2)C[C@H]1C | inactive
O=C(O)C(Cl)(Cl)Br | inactive
OCCSSCCO | inactive
COP(=O)(OC)OC(Br)C(Cl)(Cl)Br (stereo not given) | inactive
CCCN(CCC)c1c([N+](=O)[O-])cc(C(C)C)cc1[N+](=O)[O-] | inactive and 1 nM (active)
C=CCOCC1CO1 (stereo not given) | inactive
CN1C(=O)CN=C(c2ccccc2)c2cc([N+](=O)[O-])ccc21 | inactive
OCCCl | inactive
CC(C)(C)c1ccc(CCOc2ncnc3ccccc23)cc1 | inactive
C=CC(=O)OCC | inactive
CC(=O)NNc1ccccc1 | inactive
CCC(C)(C)O | inactive
O=P(OCC(Br)CBr)(OCC(Br)CBr)OCC(Br)CBr (stereo not given) | inactive

SMILES | Potency
CCCCCCCCCCCCN(C)C | inactive
Cc1ccc2c(C)cccc2c1 | inactive
FC(Cl)(Cl)C(F)(Cl)Cl | inactive
Nc1ccccc1C(=O)OCCc1ccccc1 | inactive
C[C@]12CC[C@H]3[C@@H](CCC4=CC(=O)CC[C@@H]43)[C@@H]1CC[C@@H]2OC(=O)CCc1ccccc1 | inactive
COC(=O)Cc1ccccc1 | inactive
CC(C)(C#N)C(C)(C)C#N | inactive
CCOP(=S)(OCC)Oc1ccc(S(C)=O)cc1 (stereo not given) | inactive
CC(C)c1ccc(OP(=O)(Oc2ccc(C(C)C)cc2)Oc2ccc(C(C)C)cc2)cc1 | inactive
C[C@H]1O[C@H](OC2[C@@H](O)[C@@H](O)C(O)[C@H](O)[C@H]2O)[C@@H](N)C[C@@H]1N=C(N)C(=O)O (stereo not given in full) | inactive
CN(C)c1ccc(N=O)cc1 | 43.4 µM (active) and 43.3 µM (active)
C[C@H](N)[C@H](O)c1ccc(O)c(O)c1 | inactive
ClCc1ccccc1Cl | inactive
O=C(O)c1cc(I)cc(I)c1I | inactive
CCCCC#N | inactive
CC(C)CCCCCCCOC(=O)c1ccccc1C(=O)OCCCCCCCC(C)C | inactive
CCCN(CCC)C(=O)Cc1c(-c2ccc(Cl)cc2)nc2ccc(Cl)cn12 | inactive
C=CC(C)(CCC=C(C)C)OC(=O)c1ccccc1N (stereo not given) | inactive
C[CH2][Hg][S]c1ccccc1C(=O)O | 12.2 µM (active) and 6.68 µM (active)
CCC[N+](CCC)(CCC)CCC | inactive
